Measured values: PubChem BioAssay
Active and inactive are the calls of the source.

How the values were obtained:
[1] = compound effects on lung adenocarcinoma cell viability – A549, calcein-AM fluorescence, 48 h, basal, profiling panel (AID 1162); conditions: higher = more signal
[2] = compound effects on differentiated 3T3-L1 adipocyte viability – cell-based, 3T3-L1 adipocytes, calcein-AM fluorescence, 48 h, basal, profiling panel (AID 1163); conditions: 3T3-L1 adipocytes viability, higher = more signal
[3] = compound effects on hepatocellular carcinoma cell viability – HepG2, calcein-AM fluorescence, 48 h, basal, profiling panel (AID 1164); conditions: higher = more signal
[4] = compound effects on multiple myeloma cell viability – MM1S, calcein-AM fluorescence, 48 h, basal, profiling panel (AID 1165); conditions: higher = more signal
[5] = calcein-AM signal in unstimulated myeloma cells – cell-based, calcein-AM fluorescence, 48 h, PK04 Diversity Set, profiling panel (AID 1166); conditions: RPMI8226 myeloma viability, higher = more signal;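 note: cells grown under basal conditions without added stimulus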
[6] = JC-1 mitochondrial signal, unstimulated HepG2 cells – cell-based, JC-1 fluorescence, 24 h, 100 nL compound, profiling panel (AID 1167); conditions: HepG2 mitochondrial potential, higher = more signal
[7] = JC-1 mitochondrial signal, unstimulated adipocytes – cell-based, JC-1 fluorescence, 3T3-L1 adipocytes, 24 h, 100 nL compound, profiling panel (AID 1168); conditions: JC-1 mitochondrial fluorescence, higher = more signal, called active from +8 up or from −8 down
[8] = JC-1 mitochondrial signal, unstimulated myeloma cells – cell-based, JC-1 fluorescence, RPMI8226, 24 h, 100 nL compound, profiling panel (AID 1169); conditions: JC-1 mitochondrial potential fluorescence, higher = more signal
[9] = JC-1 mitochondrial signal, unstimulated MM1S myeloma – cell-based, JC-1 fluorescence, 24 h, 100 nL compound, profiling panel (AID 1170); conditions: MM1S mitochondrial potential, higher = more signal
[10] = resazurin metabolic signal in A549 cells – cell-based, resazurin fluorescence, 24 h, PK04 Diversity Set, profiling panel (AID 1171); conditions: A549 viability, higher = more signal, called active from +8 up or from −8 down
Note: test concentration not given here.

Compound | z-score [1] | z-score [2] | z-score [3] | z-score [4] | z-score [5] | z-score [6] | z-score [7] | z-score [8] | z-score [9] | z-score [10]
O=C1C[C@@H](O)[C@@H](O)[C@@H]2[C@@H]3C(=O)N(C[C@@H]4CCCO4)C(=O)[C@@H]3CC[C@H]12 | -0.232 | -0.42 | 0.614 | 0.136 | 0.433 | 0.446 | 0.763 (inactive) | -0.131 | -0.586 | -0.747 (inactive)
C[C@@H]1NC(=O)[C@@H](C)COC(=O)[C@H](C)NC(=O)[C@@H](C)COC1=O | -0.838 | 1.19 | 0.1 | -0.426 | -0.604 | 0.503 | 0.42 (inactive) | 0.0799 | 0.307 | 0.228 (inactive)
C[C@@H](c1ccccc1)N1C(=O)[C@H]2[C@H]3[C@H](O)[C@H](O)CC(=NO[C@@H]4O[C@H](CO)[C@@H](O)[C@H](O)[C@H]4O)[C@@H]3CC[C@H]2C1=O | -0.57 | 0.698 | -0.943 | 0.21 | -0.253 | -0.688 | 0.418 (inactive) | -0.206 | -0.189 | -0.644 (inactive)
O=C1C[C@@H](O)[C@@H](O)[C@@H]2[C@@H]3C(=O)N(Cc4ccc5c(c4)OCO5)C(=O)[C@@H]3CC[C@H]12 | 0.474 | 1.46 | 0.517 | 0.0737 | -0.0121 | -0.0331 | -0.221 (inactive) | 0.522 | 1.37 | -0.0495 (inactive)
CO[C@H]1COC(=O)[C@@H]2CCCN2C(=O)CC=C[C@@H](C)[C@H](OC)COC(=O)[C@@H](OCc2ccccc2)C=C[C@@H]1C | -0.622 | 0.852 | 0.305 | 0.41 | -0.697 | 0.887 | 0.377 (inactive) | 0.0666 | -0.305 | 0.0375 (inactive)
CC(C)=NOC[C@@H](C)[C@H](OCc1ccccc1)C(C)C | 0.108 | 0.311 | -0.0481 | -0.313 | -0.556 | -0.0858 | 0.0392 (inactive) | -0.279 | 0.503 | -0.557 (inactive)
COC(=O)[C@@H]1CC[C@@H](C)[C@H](c2ccc(Br)cc2)N1 | 0.376 | 0.931 | 0.232 | -0.749 | 0.628 | 0.307 | -0.00943 (inactive) | 0.273 | 1.23 | 0.316 (inactive)
CC(CCN1CCCCc2nc(C)c(C)cc21)=NO[C@@H](C)c1cn([C@H](CO)Cc2ccccc2)nn1 | 0.455 | -0.374 | 0.0163 | 0.313 | 0.307 | -1.33 | -0.151 (inactive) | 0.878 | -0.859 | -0.32 (inactive)
CC(C)(C)N1C(=O)[C@H]2[C@H]3[C@H](O)[C@H](O)CC(=NO[C@@H]4O[C@H](CO)[C@@H](O)[C@H](O)[C@H]4O)[C@H]3CC[C@H]2C1=O | -2.09 | 1.08 | -2.16 | -2.93 | -3.96 | -1.68 | -1.81 (inactive) | -0.344 | -0.447 | -0.817 (inactive)
CCOC(=O)[C@H](Cc1ccccc1)NC(=O)CCC1CC(OC(=O)NCCc2ccc(F)cc2)CC2(CCCC(COC(=O)NCCc3ccccc3OC)O2)O1 (stereo not given in full) | -0.793 | -0.702 | 0.492 | -2.99 | -1.42 | 0.723 | 0.3 (inactive) | 0.165 | -1.02 | -0.301 (inactive)
C[C@H]1Cc2c(COc3ccccc3)nc3c(c2CO1)CN(CCOc1ccccc1)CC3 | 1.05 | 0.175 | 0.93 | -0.125 | -0.517 | 2.33 | 0.678 (inactive) | -0.041 | 0.184 | -0.0515 (inactive)
CCCNC(=O)OC[C@H]1O[C@H](CCON=C(C)CCN2CCc3nc(CC)c(CC)cc3C2)C=C[C@@H]1Oc1ccc(OC)cc1 | -0.142 | 0.73 | -0.304 | -2.95 | -3.14 | 4.22 | -1.48 (inactive) | -0.0505 | 0.598 | -0.245 (inactive)
CC(C)CON=C1C[C@@H](O)[C@@H](O)[C@@H]2[C@@H]3C(=O)N(C4CCCCC4)C(=O)[C@@H]3CC[C@H]12 | 0.325 | 0.274 | 0.232 | 0.768 | -0.909 | -0.357 | 0.0297 (inactive) | 0.0139 | -0.0788 | -0.318 (inactive)
CC(CCN1CCCCc2nc(C)c(C)cc21)=NOC[C@@H](O)COCc1ccco1 | 0.224 | 0.0279 | -0.437 | 0.0805 | -1.05 | -1.43 | -1.47 (inactive) | 0.854 | -0.797 | -0.701 (inactive)
CCCNC(=O)OC[C@H]1O[C@H](CCON=C(C)CCN2CCCc3nc(C)c(C)cc32)C=C[C@@H]1Oc1ccc(OC)cc1 | 0.476 | 1.43 | -0.243 | -0.878 | -1.57 | 2.15 | -1.09 (inactive) | 0.455 | 0.023 | 1.21 (inactive)
C=CC[C@@H]1C=C[C@H](ON=C(C)CCC(=O)OC[C@H]2O[C@H](c3ccccc3)C=C[C@@H]2Oc2ccc(OC)cc2)[C@@H](CO)O1 | 1.21 | -0.741 | -0.403 | -1.91 | -0.428 | -0.859 | 0.0616 (inactive) | 0.0738 | -1.02 | 0.524 (inactive)
COC(=O)CC=C[C@@H](C)[C@@H](C=NO[C@H](C)c1cn([C@H](CO)Cc2ccccc2)nn1)OC | -0.0647 | 0.304 | -0.458 | 0.209 | 0.0397 | -0.741 | -1.24 (inactive) | 0.923 | 1.74 | 0.556 (inactive)
C#CCCCON=C1C[C@@H](O)[C@@H](O)[C@@H]2[C@@H]3C(=O)N(C(C)(C)C)C(=O)[C@@H]3CC[C@H]12 | 0.053 | -0.304 | 0.673 | 0.505 | -0.413 | -0.161 | -0.505 (inactive) | 0.386 | -0.708 | -0.496 (inactive)
CO[C@@H]1COC(=O)[C@@H](C)COC(=O)[C@@H](C)NC(=O)CC=C[C@@H]1C | -0.448 | 1.25 | -1.45 | -0.539 | -1.86 | 0.2 | -0.189 (inactive) | 0.0701 | -1.48 | 0.512 (inactive)
O=C(NN=C1C[C@@H](O)[C@@H](O)[C@@H]2[C@@H]3C(=O)N(C4CCCCC4)C(=O)[C@@H]3CC[C@H]12)OCc1ccccc1 | 0.215 | 0.0766 | -0.822 | -0.816 | -0.284 | -1.14 | -0.458 (inactive) | 0.219 | 0.703 | -0.401 (inactive)
O=C1C=C[C@@H](O)[C@@H]2[C@@H]3C(=O)N(c4ccc(F)cc4F)C(=O)[C@@H]3CC[C@@H]12 | 0.0767 | 0.244 | 1.04 | 0.157 | -1.1 | 0.991 | 0.46 (inactive) | -0.322 | 0.921 | -1.47 (inactive)
O=C1[C@H]2[C@H]3[C@H](O)[C@H](O)CC(=NOCc4ccccc4)[C@@H]3CC[C@H]2C(=O)N1c1ccc(F)cc1F | 0.504 | -0.23 | 0.688 | 0.635 | 1.13 | 1.51 | -0.371 (inactive) | -0.261 | -1.57 | -1.03 (inactive)
CCOC(=O)[C@H](Cc1ccccc1)NC(=O)CCC1CC(OC(=O)NCCc2ccc(F)cc2)CC2(CCCC(COC(=O)NCCOC)O2)O1 (stereo not given in full) | -0.153 | -0.41 | -0.981 | -3.38 | -1.7 | 0.0204 | 0.872 (inactive) | -0.326 | -1.48 | 0.042 (inactive)
C[C@@H]1CC[C@H]2C(=O)O[C@@H](Cc3ccccc3)CN2[C@H]1c1ccc(Br)cc1 | 0.442 | 0.185 | 0.828 | -0.591 | -0.323 | -0.225 | 0.276 (inactive) | 0.231 | 0.697 | 0.539 (inactive)
CCOC(=O)NN=C1C[C@@H](O)[C@@H](O)[C@@H]2[C@@H]3C(=O)N(c4cccc(Oc5ccccc5)c4)C(=O)[C@@H]3CC[C@H]12 | 0.285 | 1.01 | -0.0233 | 0.0687 | 0.443 | 1.03 | 0.675 (inactive) | 0.00981 | -1.56 | -0.263 (inactive)
CCOC(=O)[C@H](CC(C)C)NC(=O)CCC1CC(OC(=O)NCCc2ccc(F)cc2)CC2(CCCC(COC(=O)NCC3CCCCC3)O2)O1 (stereo not given in full) | -0.656 | 0.0504 | -0.843 | -0.222 | 0.444 | -1.77 | -0.293 (inactive) | -0.168 | -0.24 | 0.21 (inactive)
CO[C@H]1COC(=O)[C@@H](C)COC(=O)[C@H](C)NC(=O)CC=C[C@H]1C | -0.235 | 0.18 | 0.314 | 0.0766 | 0.235 | 0.631 | 0.118 (inactive) | -0.693 | 0.86 | 0.488 (inactive)
CC(C)=CCCC(C)=CCON=C1C[C@@H](O)[C@@H](O)[C@@H]2[C@@H]3C(=O)N(C[C@@H]4CCCO4)C(=O)[C@@H]3CC[C@H]12 | -0.0285 | -0.789 | -0.758 | 0.253 | -0.674 | -0.915 | -0.528 (inactive) | 0.569 | -0.789 | 0.691 (inactive)
O=C(NN=C1C[C@@H](O)[C@@H](O)[C@@H]2[C@@H]3C(=O)N(C[C@@H]4CCCO4)C(=O)[C@@H]3CC[C@H]12)OCc1ccccc1 | -0.0032 | -0.0428 | -0.718 | 0.338 | -0.0238 | -0.249 | -0.0601 (inactive) | 0.536 | -0.853 | -0.714 (inactive)
